Reference: PubChem BioAssay (NCI)
Where “and” joins values, the source holds several entries; their conditions need not be identical. Equal entries are not always repeated. About 83,000 compounds went through this panel and 20% of them were active in at least one assay; those are over-represented in the sample as a whole.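 Testing used 96-well plates and a 48-hour single-concentration exposure. Example: -40 means 40% of the starting cells died.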 Calls of active or inactive are those of the source. Rule for the calls: active = growth percent below 10; inactive = the rest.

Columns and labels:
Assay in all cases: NCI-60 one-dose screen, 48 h (100 = growth as untreated, 0 = no growth, -100 = all killed)
Details in all cases: 10 µM unless noted
[1] = tested on: NCI-H23 lung
[2] = tested on: NCI-H226 lung
[3] = tested on: NCI-H322M lung
[4] = tested on: HOP-62 NSCLC
[5] = tested on: NCI-H460 lung
[6] = tested on: HOP-92 NSCLC
[7] = tested on: NCI-H522 lung
[8] = tested on: A549/ATCC NSCLC
[9] = tested on: 786-0 renal
[10] = tested on: COLO 205 colon

CC(=O)Nc1cccc2c1CCCC2
growth [1]: 98% (inactive) and 96.3% (inactive)
growth [2]: 98.9% (inactive) and 98.7% (inactive)
growth [3]: 113% (inactive) and 98% (inactive)
growth [4]: 91.8% (inactive) and 84% (inactive)
growth [5]: 101% (inactive) and 111% (inactive)
growth [6]: 96.5% (inactive) and 80.8% (inactive)
growth [7]: 68.7% (inactive) and 75.3% (inactive)
growth [8]: 63.6% (inactive) and 88.1% (inactive)
growth [9]: 95.8% (inactive) and 96.6% (inactive)
growth [10]: 109% (inactive) and 101% (inactive)

CC(C)(O)Cn1cc(-c2ccc3nc(OC4CC4)ccc3c2)c2c(N)ncnc21
growth [1]: 70.1% (inactive) and 42% (inactive)
growth [2]: 56.5% (inactive) and 26.5% (inactive)
growth [3]: 96.7% (inactive) and 73.5% (inactive)
growth [4]: 73.8% (inactive) and 39.8% (inactive)
growth [5]: 88.5% (inactive) and 27.6% (inactive)
growth [6]: 48% (inactive) and 32.8% (inactive)
growth [7]: 67.1% (inactive) and 36.8% (inactive)
growth [8]: 75.3% (inactive) and 51.3% (inactive)
growth [9]: 89.1% (inactive) and 60.2% (inactive)
growth [10]: 91.3% (inactive) and 58.7% (inactive)

CN1CCN(CCC=C2c3ccccc3Sc3ccc(S(=O)(=O)N(C)C)cc32)CC1
growth [1]: 84.4% (inactive) and 91% (inactive)
growth [2]: 111% (inactive) and 108% (inactive)
growth [3]: 66.9% (inactive) and 77.2% (inactive)
growth [4]: 75.9% (inactive) and 83.8% (inactive)
growth [5]: 82.7% (inactive) and 82% (inactive)
growth [6]: 29.4% (inactive)
growth [7]: 44.2% (inactive) and 58.5% (inactive)
growth [8]: 69.3% (inactive) and 79.6% (inactive)
growth [9]: 41.6% (inactive) and 58.5% (inactive)
growth [10]: -83.1% (active) and 44% (inactive)

COc1ccc(/C(C#N)=C/c2ccccn2)cc1
growth [1]: 98% (inactive) and 102% (inactive)
growth [2]: 95.9% (inactive) and 128% (inactive)
growth [3]: 108% (inactive) and 110% (inactive)
growth [4]: 112% (inactive) and 109% (inactive)
growth [5]: 105% (inactive) and 103% (inactive)
growth [6]: 99.8% (inactive)
growth [7]: 98.1% (inactive) and 103% (inactive)
growth [8]: 101% (inactive) and 103% (inactive)
growth [9]: 96.7% (inactive) and 73.8% (inactive)
growth [10]: 112% (inactive) and 173% (inactive)

Oc1ccccc1/C=N\NC(=S)N/N=C/c1ccccc1O
growth [1]: 62.6% (inactive) and 58.7% (inactive)
growth [2]: 68.1% (inactive) and 43.4% (inactive)
growth [3]: 24.8% (inactive) and 29.7% (inactive)
growth [4]: 48.9% (inactive) and 71.5% (inactive)
growth [5]: 19.5% (inactive) and 12.5% (inactive)
growth [6]: 45.9% (inactive) and 62.4% (inactive)
growth [7]: 31% (inactive) and 2.87% (active)
growth [8]: 32.4% (inactive)
growth [9]: 29% (inactive) and 27.1% (inactive)
growth [10]: 65.6% (inactive) and 48.7% (inactive)

CC(C)Oc1ccc2cc(-c3nn(CC4CCNCC4)c4ncnc(N)c34)ccc2c1
growth [1]: 67.3% (inactive) and 42.6% (inactive)
growth [2]: 97.6% (inactive) and 63.7% (inactive)
growth [3]: 89.8% (inactive) and 53.9% (inactive)
growth [4]: 79.8% (inactive) and 53.2% (inactive)
growth [5]: 102% (inactive) and 15.8% (inactive)
growth [6]: 66.1% (inactive) and -1.47% (active)
growth [7]: 87.2% (inactive) and -28% (active)
growth [8]: 80.1% (inactive) and 16.9% (inactive)
growth [9]: 89.3% (inactive) and -32.9% (active)
growth [10]: 74.4% (inactive) and -47.7% (active)

O=C(CCl)c1ccc2c(c1)Nc1ccccc1S2
growth [1]: 90.7% (inactive) and 94.2% (inactive)
growth [2]: 89.4% (inactive) and 91.2% (inactive)
growth [3]: 102% (inactive) and 92.7% (inactive)
growth [4]: 97.6% (inactive) and 99.8% (inactive)
growth [5]: 110% (inactive) and 105% (inactive)
growth [6]: 101% (inactive)
growth [7]: 66.1% (inactive) and -35.2% (active)
growth [8]: 100% (inactive) and 106% (inactive)
growth [9]: 63.6% (inactive) and 79.1% (inactive)
growth [10]: 110% (inactive) and 86.7% (inactive)

COc1ccc2nc(Cl)cc(C)c2c1
growth [1]: 101% (inactive) and 107% (inactive)
growth [2]: 96.5% (inactive) and 104% (inactive)
growth [3]: 91.3% (inactive) and 98.1% (inactive)
growth [4]: 104% (inactive) and 65% (inactive)
growth [5]: 100% (inactive) and 111% (inactive)
growth [6]: 104% (inactive) and -11.5% (active)
growth [7]: 97.5% (inactive) and 112% (inactive)
growth [8]: 96.5% (inactive) and 109% (inactive)
growth [9]: 97.2% (inactive) and 79.2% (inactive)
growth [10]: 104% (inactive) and 131% (inactive)

CC(=O)c1ccccc1O
growth [1]: 103% (inactive) and 97.7% (inactive)
growth [2]: 102% (inactive) and 81.7% (inactive) and 104% (inactive)
growth [3]: 98.4% (inactive) and 89.7% (inactive) and 98.2% (inactive)
growth [4]: 101% (inactive) and 87.7% (inactive) and 103% (inactive)
growth [5]: 105% (inactive) and 107% (inactive) and 103% (inactive)
growth [6]: 83.7% (inactive) and 103% (inactive)
growth [7]: 108% (inactive) and 88.4% (inactive) and 111% (inactive)
growth [8]: 104% (inactive) and 81.9% (inactive) and 96.2% (inactive)
growth [9]: 104% (inactive) and 103% (inactive) and 101% (inactive)
growth [10]: 131% (inactive) and 106% (inactive) and 118% (inactive)

CC[N+](CC)(CC(=O)Nc1c(C)cccc1C)Cc1ccccc1
growth [1]: 85.4% (inactive) and 99.4% (inactive)
growth [2]: 87% (inactive) and 97.8% (inactive)
growth [3]: 110% (inactive) and 93.8% (inactive)
growth [4]: 85.2% (inactive) and 93.2% (inactive)
growth [5]: 100% (inactive) and 101% (inactive)
growth [6]: 112% (inactive) and 90.7% (inactive)
growth [7]: 92% (inactive)
growth [8]: 106% (inactive) and 98.5% (inactive)
growth [9]: 103% (inactive)
growth [10]: 103% (inactive)

Cn1c(SSc2ccc(-c3cccnc3)n2C)ccc1-c1cccnc1
growth [1]: 99.8% (inactive) and 111% (inactive)
growth [2]: 108% (inactive) and 105% (inactive)
growth [3]: 106% (inactive) and 95.5% (inactive)
growth [4]: 117% (inactive) and 118% (inactive)
growth [5]: 101% (inactive) and 65.9% (inactive)
growth [6]: 79% (inactive) and 101% (inactive)
growth [7]: 62% (inactive) and 81.9% (inactive)
growth [8]: 103% (inactive)
growth [9]: 120% (inactive) and 112% (inactive)
growth [10]: 116% (inactive) and 102% (inactive)

CCN1CCN(CCNc2nccc(-c3c(-c4cccc(O)c4)nc4sccn34)n2)S1(=O)=O
growth [1]: 87.1% (inactive) and 88.3% (inactive)
growth [2]: 98.9% (inactive) and 99.1% (inactive)
growth [3]: 66% (inactive) and 68.3% (inactive)
growth [4]: 120% (inactive) and 92.2% (inactive)
growth [5]: 52.7% (inactive) and 47.9% (inactive)
growth [6]: 32.2% (inactive)
growth [7]: 67% (inactive) and 63.1% (inactive)
growth [8]: 86% (inactive) and 70.1% (inactive)
growth [9]: 94.2% (inactive) and 64.3% (inactive)
growth [10]: 24.5% (inactive) and 28.1% (inactive)

CCc1c(CC(=O)O)c2cc(C)ccc2n1Cc1ccc(Cl)cc1
growth [1]: 97.3% (inactive) and 90% (inactive)
growth [2]: 94.9% (inactive) and 97.8% (inactive)
growth [3]: 76.3% (inactive) and 280% (inactive)
growth [4]: 94.7% (inactive) and 70.2% (inactive)
growth [5]: 103% (inactive) and 95.8% (inactive)
growth [6]: 88% (inactive) and 91.7% (inactive)
growth [7]: 85% (inactive) and 81.5% (inactive)
growth [8]: 89.1% (inactive) and 87.3% (inactive)
growth [9]: 106% (inactive) and 47% (inactive)
growth [10]: 123% (inactive)

O=C(Cc1cccc2ccccc12)N/N=C/c1ccc2c(c1)CCC2
growth [1]: 88.5% (inactive)
growth [2]: 97.3% (inactive)
growth [3]: 84.3% (inactive)
growth [4]: 67.1% (inactive)
growth [5]: 81.5% (inactive)
growth [6]: 92.9% (inactive)
growth [7]: 23.5% (inactive)
growth [8]: 65.8% (inactive)
growth [9]: 88% (inactive)
growth [10]: 82% (inactive)
